Source: PubChem
An excerpt weighted towards active compounds, which were near 0.93% of everything screened.
HIF act: HIF pathway transcriptional activation. U2OS HRE-luciferase reporter, luminescence; normalized: DMSO 0%, desferrioxamine 100%. activation, % at 7.5 µM (by protocol). hit rate 0.32% among 300,000;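 active = mean activation of at least 10% of the iron chelator positive control signal, with at least half of replicates also reaching 10%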
CFTR F508del cor: CFTR F508del correction in bronchial cells. CFBE cells, YFP halide quenching; stimulated with forskolin plus potentiator P3; % fluorescence drop versus neutral controls. AID 720511. hit rate 0.36% among 350,000. activity (quench increase), % at 7.58 µM;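 active = mean added fluorescence quench of at least 8% versus neutral control, with both replicates also reaching 8%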;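 note: cells transiently co-express mutant CFTR-F508del with the halide-sensitive YFP; corrector assay measuring rescue of mutant channel to the surface after 24 h compound exposure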
Jurkat NFkB inh: lowers PMA/ionomycin-induced NF-kB signal in Jurkat cells | PMA/ionomycin-induced NF-kB luciferase reporter, luminescence | inhibition, % at 4 µM | hit rate 0.53% among 330,000; in the data active = inhibition above about 50%
697 NFkB inh: inhibitors of the PMA/ionomycin-induced NF-kB reporter in 697 B cells | 697 B-cell NF-kB luciferase reporter, 16 h | inhibition, % at 4 µM | hit rate 0.33% among 330,000; in the data active = inhibition above about 35%
Jurkat NFkB conf: lowers PMA/ionomycin-induced NF-kB signal in Jurkat cells; shares compounds with Jurkat NFkB inh; Jurkat NF-kB luciferase, 16 h; inhibition, % at 4 µM; hit rate 27% among 2,700;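 active = inhibition reaching about 45% at 4 µM in either replicate, limit read from the data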;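 note: plate controls were PMA/ionomycin stimulated DMSO wells for no effect and unstimulated DMSO wells for full effect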
An asterisk follows results filed as active.

Screening C[C@H]1CN([C@@H](C)CO)C(=O)c2cc(Br)cnc2O[C@H]1CN(C)Cc1ccncc1 returned CFTR F508del cor 0.
For COC(=O)C1C(=O)c2c([nH]c(C(=O)OC3CCCCC3)c2C)CC1C (stereo not drawn) the results were HIF act 4, CFTR F508del cor 1, Jurkat NFkB inh -163, 697 NFkB inh -169 and Jurkat NFkB conf -93.
O=C(Nc1ccc(N2CCCCC2)cc1)c1ccccn1 was read as HIF act -3, Jurkat NFkB inh 67*, 697 NFkB inh 21 and Jurkat NFkB conf 69*.
Screening COc1ccccc1-c1cc2nc(C)c(CCC(=O)NCc3ccco3)c(C)n2n1 returned HIF act 0, CFTR F508del cor 1, Jurkat NFkB inh 9 and 697 NFkB inh 33.
Screening C(=N\NC1=Nc2cccc3cccc1c23)/c1ccccc1 returned HIF act 2, Jurkat NFkB inh -167, 697 NFkB inh -181 and Jurkat NFkB conf -112.
`Cc1ccc2c(c1)sc1nc(=O)n(-c3cccc(Cl)c3)c(=O)n12` gave HIF act 3, Jurkat NFkB inh -167, 697 NFkB inh -78 and Jurkat NFkB conf -34.
For CCC(=O)Nc1ccc2c(c1)C(=O)N(C)C[C@@H](OC)[C@@H](C)CN(C(=O)c1cnccn1)[C@@H](C)CO2 the results were CFTR F508del cor 1.
COc1ccc2c3c(n(C)c2c1)[C@H](CO)NCC31CCN(CC2CC2)CC1 was read as CFTR F508del cor -2.
CCOc1ccc(C(C)=O)cc1COc1cccnc1[N+](=O)[O-] was read as HIF act 1, CFTR F508del cor 2, Jurkat NFkB inh 54*, 697 NFkB inh -11 and Jurkat NFkB conf 19.
For CN1/C(=C\C=N\O)C(C)(C)c2ccccc21 the results were HIF act 0, Jurkat NFkB inh 6 and 697 NFkB inh -12.
Screening O=C(/C=C/c1ccccc1)c1c[nH]c2ccccc12 returned HIF act 1, CFTR F508del cor 1, Jurkat NFkB inh -192, 697 NFkB inh -239 and Jurkat NFkB conf -69.
Screening CCOC(=O)c1ccc(NC(=O)N2CCc3ccccc32)cc1 returned HIF act 3, Jurkat NFkB inh -157, 697 NFkB inh -92 and Jurkat NFkB conf -93.
`Cc1ccc(S(=O)(=O)N2C[C@H]3[C@H]4C(=O)N(C)C(=O)[C@H]4CC(=O)[C@H]3[C@@H]2c2ccccc2Cl)cc1` gave CFTR F508del cor -3.
Cc1ccc2nc(/C(C#N)=C\c3ccc([N+](=O)[O-])o3)[nH]c2c1 was read as HIF act -1, Jurkat NFkB inh 59*, 697 NFkB inh -55 and Jurkat NFkB conf 16.
COc1ccc(N2CCN(c3oc(-c4ccccc4OC)nc3C#N)CC2)cc1 was read as HIF act 0, CFTR F508del cor -1, Jurkat NFkB inh 5 and 697 NFkB inh 12.
Screening COc1ccc(-c2cc3nc(C)c(CCC(=O)N4CCN(c5ccccn5)CC4)c(C)n3n2)c(OC)c1 returned HIF act 0, CFTR F508del cor -4, Jurkat NFkB inh 13 and 697 NFkB inh 6.
For CN=c1scc(C)n1/N=C/c1ccc(O)cc1 the results were Jurkat NFkB inh -101 and 697 NFkB inh -129.
For Oc1ccccc1-c1cc(-c2ccccc2)n[nH]1 the results were CFTR F508del cor 0, Jurkat NFkB inh -181, 697 NFkB inh -200 and Jurkat NFkB conf -81.
COCC(=O)Nc1ccc2c(c1)C(=O)N(C)C[C@H](OC)[C@H](C)CN(Cc1ccccc1)[C@@H](C)CO2 was read as CFTR F508del cor 0.
`CCCC(=O)NC(c1ccc(OC)cc1)c1ccc2cccnc2c1O` (stereo not drawn) gave HIF act 74*, CFTR F508del cor 1, Jurkat NFkB inh 62*, 697 NFkB inh -17 and Jurkat NFkB conf 60*.
`C[C@@H]1CN([C@@H](C)CO)C(=O)c2cc(C#CC3(O)CCCC3)cnc2O[C@@H]1CN(C)C(=O)C1CC1` gave CFTR F508del cor 0.
Cc1c(C(=O)C(=O)N2c3ccc(F)cc3CCC2C)c2ccccc2n1C (stereo not drawn) was read as HIF act -1, Jurkat NFkB inh 65*, 697 NFkB inh -64 and Jurkat NFkB conf 32.
For C[C@@H]1CCCCO[C@H](CN(C)S(=O)(=O)c2ccccc2)[C@H](C)CN([C@@H](C)CO)C(=O)c2cc(NC(=O)CCC(F)(F)F)ccc2O1 the results were CFTR F508del cor -3.
Screening C[C@@H]1CCCCO[C@@H](CN(C)C)[C@H](C)CN([C@H](C)CO)C(=O)c2cc(N(C)C)ccc2O1 returned CFTR F508del cor 1.
For C[C@@H](NC(=O)C[C@H]1C[C@H]2c3cc(NC(=O)CN(C)C)ccc3O[C@H]2[C@H](CO)O1)c1ccccc1 the results were CFTR F508del cor 0.
Screening CO[C@@H]1CN(C)C(=O)c2ccc(NC(=O)c3nc4ccccc4s3)cc2OC[C@@H](C)N(Cc2ccccc2)C[C@H]1C returned CFTR F508del cor 0.
`CCOc1ccc(C(=O)COC(=O)Cc2n[nH]c(=O)c3ccccc23)cc1` gave HIF act 2, CFTR F508del cor 13*, Jurkat NFkB inh 55*, 697 NFkB inh -7 and Jurkat NFkB conf 8.
COc1cc(-c2noc(C)c2C(=O)N[C@@H](CO)Cc2ccccc2)cc(OC)c1OC was read as CFTR F508del cor -2.
C[C@H]1CN([C@@H](C)CO)C(=O)c2cc(NC(=O)Nc3ccc(C(F)(F)F)cc3)ccc2O[C@H]1CN(C)C(=O)Nc1ccccc1 was read as CFTR F508del cor 2.
COc1cc2ccccc2cc1C(=O)NC1CCC(C)CC1 (stereo not drawn) was read as CFTR F508del cor -3, Jurkat NFkB inh 95*, 697 NFkB inh -59 and Jurkat NFkB conf -47.
Screening COc1cccc(O)c1CN1CCC(C(=O)Nc2ccc(Oc3cccnc3)cc2)CC1 returned HIF act 0, CFTR F508del cor 0, Jurkat NFkB inh -6 and 697 NFkB inh -20.
For CCCNC(=O)N1CC2(C1)CN(C(=O)COC)[C@H](CO)c1[nH]c3cc(OC)ccc3c12 the results were CFTR F508del cor -2.
`O=C(NC(=S)Nc1ccc2c(c1)OCCO2)c1ccccc1` gave HIF act 0, Jurkat NFkB inh -210, 697 NFkB inh -235 and Jurkat NFkB conf -99.
For C[C@@H]1CN([C@@H](C)CO)C(=O)c2cc(-c3ccccc3F)cnc2O[C@H]1CN(C)Cc1ccc(F)cc1 the results were CFTR F508del cor -1.
For C=CCn1c2ccccc2c(=O)c2cc(C#CC3(O)CCCCC3)ccc21 the results were HIF act 5, CFTR F508del cor 5, Jurkat NFkB inh -277, 697 NFkB inh -231 and Jurkat NFkB conf -89.
COc1ccc2c(C)nc(Nc3nc(-c4ccccc4)cc(=O)[nH]3)nc2c1 was read as HIF act 1, CFTR F508del cor -4, Jurkat NFkB inh 89*, 697 NFkB inh -14 and Jurkat NFkB conf 38*.
COc1ccc2c3c(n(C)c2c1)[C@H](CO)N(C(=O)CN1CCOCC1)CC31CCN(C(C)=O)CC1 was read as CFTR F508del cor -1.
